Sampled rows, rich in hits. Any-hit rate of the full collection: about 12%.
HP1b binding inh – blocks HP1-beta chromodomain binding to methylated histone tails. P83916. AlphaScreen HP1-beta / biotin-H3K9me3 peptide binding. Potency, µM (titrated, usually from 114 µM), without a hit: top-dose activity change, negative = inhibition, hits mostly inhibitors. 390,000 compounds, 0.56% hits; further: nearly all actives have a fitted effect of over 70% in size
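HP1-beta protein (50 nM final) preincubated 30 min at room temperature with biotinylated H3(1-18)K9me3 peptide (50 nM) in PBS pH 7.4, 0.01% Tween-20, then compound added for 30 min. AlphaScreen streptavidin donor/nickel chelate acceptor beads (10 ug/mL final), 30 min dark, luminescence read.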
L3MBTL1 block – blocks human L3MBTL1; AlphaScreen L3MBTL1–H3K9me1 peptide binding; Potency, µM (highest dose often 57.1 µM), inactives show at the highest dose activity, negative = inhibition, usual class: inhibitors; 230,000 compounds, 0.66% hits; AID 485360; further: on the % scale 0 is the no-effect control and ±100 the full control effect; nearly all actives have a fitted effect of over 60% in size
Target sequence (Q9Y468 whole entry, looked up): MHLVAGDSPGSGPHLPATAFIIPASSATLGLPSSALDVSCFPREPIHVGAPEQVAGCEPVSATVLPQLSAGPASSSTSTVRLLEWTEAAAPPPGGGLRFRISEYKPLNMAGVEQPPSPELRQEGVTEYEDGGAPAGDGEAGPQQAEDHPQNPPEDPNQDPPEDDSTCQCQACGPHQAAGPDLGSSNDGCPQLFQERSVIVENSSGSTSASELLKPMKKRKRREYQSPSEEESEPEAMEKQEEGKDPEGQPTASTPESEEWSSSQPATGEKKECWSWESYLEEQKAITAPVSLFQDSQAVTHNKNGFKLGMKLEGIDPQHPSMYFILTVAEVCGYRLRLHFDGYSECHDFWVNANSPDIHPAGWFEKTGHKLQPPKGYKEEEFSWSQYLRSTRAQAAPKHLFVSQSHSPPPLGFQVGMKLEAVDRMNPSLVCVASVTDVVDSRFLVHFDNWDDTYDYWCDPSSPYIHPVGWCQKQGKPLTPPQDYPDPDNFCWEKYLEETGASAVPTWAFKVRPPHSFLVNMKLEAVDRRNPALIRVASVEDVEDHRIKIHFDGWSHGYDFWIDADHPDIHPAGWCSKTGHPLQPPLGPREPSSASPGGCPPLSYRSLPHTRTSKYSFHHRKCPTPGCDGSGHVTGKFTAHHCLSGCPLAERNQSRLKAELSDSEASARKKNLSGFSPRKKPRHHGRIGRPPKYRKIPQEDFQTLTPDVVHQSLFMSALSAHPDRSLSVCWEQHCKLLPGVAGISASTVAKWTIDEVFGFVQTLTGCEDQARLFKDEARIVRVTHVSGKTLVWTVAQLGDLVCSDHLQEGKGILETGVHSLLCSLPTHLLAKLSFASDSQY
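AlphaScreen assay: L3MBTL1 (50 nM final) was preincubated 30 min at room temperature with biotinylated H3(1-15)K9me1 peptide (75 nM final), then 30 min with library compounds; streptavidin donor and nickel chelate acceptor beads (10 ug/mL final) added, 30 min dark.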
Sfp PPTase inh – blocks B. subtilis Sfp PPTase activity | Q9F4F7 | Biochemical Sfp PPTase activity, qHTS | Potency, µM, for the others: largest response in the series, negative = inhibition, usual class: inhibitors | 310,000 compounds, 3.5% hits | AID 1490;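 further: the enzyme is Sfp with the accession as filed and its product quenches rhodamine fluorescence; 0% = enzyme reaction without inhibitor and -100% = no enzyme wells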
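After 15 min at room temperature with compound, 15 nM Sfp received 5 uM rhodamine-CoA plus 12.5 uM BHQ-2-ybbR (50 mM Hepes pH 7.6, 10 mM MgCl2). Rate came from the fluorescence difference over 30 min, ex 525/em 598 nm.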
JMJD2A Tudor – blocks the human JMJD2A Tudor domain. Potency, µM (titrated, usually from 114 µM), for inactives: at the highest dose activity change, negative = inhibition, most hits filed as inhibitors. AlphaScreen JMJD2A-Tudor / H3K4me3 peptide binding. 390,000 compounds, 4.4% hits. O75164. AID 504339; further: on the % scale 0 is the no-effect control and ±100 the full control effect; nearly all actives have a fitted effect of over 50% in size
BAZ2B inh – blocks human BAZ2B. Q9UIF8. AlphaScreen BAZ2B-H3K14Ac peptide displacement. Potency, µM (highest dose often 114 µM), without a hit: at the top dose activity change, negative = inhibition, most hits filed as inhibitors. 360,000 compounds, 4.4% hits; further: on the % scale 0 is the no-effect control and ±100 the full control effect; nearly all actives have a fitted effect of over 60% in size
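Protein-peptide AlphaScreen: BAZ2B 50 nM, b-H3K14Ac 50 nM, 1x PBS pH 7.4 + 0.01% Tween-20. Preincubation 30 min RT; cpd 30 min RT (top 110 uM); beads 20 min RT, light-protected.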
G9a block – G9a (human) methyltransferase inhibition. Q96KQ7. G9a H3K9 monomethylation, AlphaScreen, 2 h. Potency, µM (titrated, usually from 102 µM), inactives show top-dose activity, negative = inhibition, usual class: inhibitors. 350,000 compounds, 8.8% hits. AID 504332; further: on the % scale 0 is the no-effect control and ±100 the full control effect; nearly all actives have a fitted effect of over 75% in size
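Compounds were preincubated with 20 nM G9a for 15 min, after which biotinylated H3K9 peptide (500 nM) and SAM (20 uM) started a 2 h room-temperature reaction. Monomethylated product was quantified by antibody-based AlphaScreen chemiluminescence.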
Numbers without * were called inactive; ? = inconclusive; / = no result given; [ ] = remark or other dose. The call rests on the fitted dose curve; in most records, active means well fitted curve in the direction sought with a large enough effect; inconclusive means small, poorly fitted or top-dose-only effect, or another doubt; inactive means no such curve, though single readings can be large; an effect the other way counts as inactive or inconclusive. Potency means the concentration at half of the fitted maximal effect.

SMILES	HP1b binding inh	L3MBTL1 block	Sfp PPTase inh	JMJD2A Tudor	BAZ2B inh	G9a block
Cc1nnsc1C(=O)NNc1c(Cl)cccc1Cl	33%	9%	-1%	-8%	4%	8.9µM*
COc1ccc(OCC(=O)NS(=O)(=O)c2ccc(Cl)cc2)cc1	34%	/	23%	-3%	1%	17%[59 µM]
Cc1cccc(NC(=O)c2sc3nc(-c4ccc(F)cc4)cn3c2C)n1	27%	9%	50µM*	-15%	-48%	-26%[59 µM]
Nc1ccc2nc(-c3ccccc3)[nH]c2c1	-3%	0%	-19%	-34%	?	-10%[59 µM]
CCCCCCC(=O)Nc1c(O)c2ccccc2[nH]c1=O	40%	33%	50µM*	-3%	?	?
Cc1ccc(OCc2nc(-c3ccc(C(=O)N4CCN(c5cccc(C(F)(F)F)c5)CC4)cc3)oc2C)cc1	-2%	/	/	-26%	-22%	-6%[59 µM]
COc1ccc2c3c(c(=O)oc2c1)C1O[C@](CCCCN2C(=O)c4ccccc4C2=O)(Cc2cc(OC)c(OC)cc21)O3	/	/	-11%	/	-13%[22.9 µM]	/
COC(=O)/C(=N/Nc1ccc(C)cc1)N1CCCc2ccccc21	-6%	-12%	-15%	?	?	45µM*
Cc1cccc(N2C(S)=C(C#N)C(=O)NC2c2cccs2)c1 (centres undefined)	26%	-26%	32µM*	-12%	10%	40µM*
Cc1c([N+](=O)[O-])cc(N2C(=O)C=CC2=O)cc1[N+](=O)[O-]	35µM*	/	/	22µM*	/	/
C=CCNC(=O)/C(C#N)=C/c1ccc(SC)cc1	20%	0%	-11%	-11%	-4%	-16%
Cc1c(CN2CCCC(C)C2)c(O)n(CCO)c(=O)c1C#N (centres undefined)	29%	4%	15%	6%	-5%	/
CCOC(=O)C1=C(CSc2nc3c(cc2C#N)CN(C)CC3)OC(N)=C(C#N)C1c1ccccc1 (centres undefined)	-1%	-21%	?	-22%[11.4 µM]	?	50µM*
COc1ccccc1N(C)S(=O)(=O)c1ccc(C(=O)Nc2ccc(N3CCOCC3)cc2)cc1	0%	-26%	15%	?	?	40µM*
Cc1ccc(S(=O)(=O)N2CCOCC2)cc1NC(=O)COC(=O)CNC(=O)c1ccc(C(C)(C)C)cc1	11%	2%	14%	-20%	-28%	50µM*
COc1ccccc1CNC(=O)CCCCn1c(=O)c2ccccc2n(CC(=O)Nc2cccc(Cl)c2)c1=O	21%	/	/	-12%	-14%	-20%[59 µM]
COc1cc([N+](=O)[O-])ccc1N1C(=O)C2C3C=CC(C4CC34)C2C1=O (centres undefined)	20%	14%	6%	-12%[57.1 µM]	-27%	40µM*
Nc1ccc2nc(SCc3cccc(F)c3)sc2c1	-7%	/	-19%	-33%	/	45µM*
CN(C)c1ccc(S(=O)(=O)NCC(=O)OCC(=O)Nc2cccc(Cl)c2)cc1[N+](=O)[O-]	-21%	-9%	9%	?	?	56µM*
Cc1cc(C(=O)COC(=O)/C=C/c2cccc(Br)c2)c(C)n1C	?	-8%	/	-27%	?	45µM*
CCOc1cccc(/C=N/NC(=O)c2ccc3c(c2)OCCO3)c1O	-15%[57 µM]	/	13%	?	4%	-6%
O=C(C(c1ccccc1)c1ccccc1)N1CCN(Cc2ccccn2)CC1	?	-5%	-34%	4µM*	56µM*	?
O=S(=O)(NCc1ccccc1)c1ccc(Br)c2nsnc12	-20%	/	12%	-29%	-33%	-33%
Cc1ccccc1N1C(S)=C(C#N)C(=O)NC1c1ccco1 (centres undefined)	23%	?	13µM*	-25%	?	/
CC(=O)c1c(C)nc(-c2cccc([N+](=O)[O-])c2)n1O	0%	-5%	?	-26%	?	?
Cc1cc(C(C)(C)C)ccc1OCCCCN1CCCC1	-4%	-22%	5%	7.1µM*	-29%	?
CCOc1ccc(N2C(=O)CC(NC3CCCCNC3=O)C2=O)cc1 (centres undefined)	60%	9%	3%	-15%	1%	7.9µM*

Screening data: PubChem, National Center for Advancing Translational Sciences (NCATS)
